The values that follow come from the OligoGym collection.
Also: reference of the scale not given here.

The first assay has as its target ZNF384. Kind of assay: pooled miR-30 sensor sort-seq; sequence = guide strand. The conditions noted are these: shRNA.
With ATAAGGGTCATTCATCTCGGGC, the sensor-assay potency score (higher = more potent) is -1.42.

ATTTGTATGGTCTATCACCAGT gave a sensor-assay potency score (higher = more potent) of -0.958.

Sequence TTGAGCTTGAGCCTGGGCCTGG returned a sensor-assay potency score (higher = more potent) of -0.952.

TTATCTTTGTTGTGTTGCCGTC displayed a sensor-assay potency score (higher = more potent) of 0.0211.

As for ATCTTGTTGATGAACATTGTGT, the sensor-assay potency score (higher = more potent) was -0.823.

On to TTGGACTCTGTGTCCATACTGA, for which the sensor-assay potency score (higher = more potent) was -0.198.

The sequence TTGGAGTAGAATGTCAGTGAGC yielded a sensor-assay potency score (higher = more potent) of -0.969.

In the next assay the target is ZNF428. The assay is described as above. The conditions noted are these: shRNA.
As to TTCTAAGACAACACAGACCGGC, the sensor-assay potency score (higher = more potent) worked out at 0.28.

Sequence TCATCTTCTTCCAAGCTGGCGT registered a sensor-assay potency score (higher = more potent) of -0.345.

In turn, AGAGAGTGTATTCTGAATCAGA displayed a sensor-assay potency score (higher = more potent) of -1.95.

ATATTCAGGATCGTCAGTGGTC gave a sensor-assay potency score (higher = more potent) of -0.14.

In the case of TTCTTCCTCTTCGGAGTCCGGC, the sensor-assay potency score (higher = more potent) is -1.03.

TTCCTCTTCGGAGTCCGGCTCT: the sensor-assay potency score (higher = more potent) was -0.361.

TCTGAGAGAGTGTATTCTGAAT showed a sensor-assay potency score (higher = more potent) of -1.43.

TAAGACAACACAGACCGGCAGT: the sensor-assay potency score (higher = more potent) turned out to be 0.279.

As to TCACCTTGTAGCCAGGATCATA, the sensor-assay potency score (higher = more potent) is -1.68.

The sequence TCATCATCTTCTTCCAAGCTGG displayed a sensor-assay potency score (higher = more potent) of -0.45.

TGAATCAGAGGAATGCTCGGGG showed a sensor-assay potency score (higher = more potent) of 0.32.

Consider TCTAAGACAACACAGACCGGCA, for which the sensor-assay potency score (higher = more potent) is -0.807.

The next assay deals with ZNF471. The assay is described as above. The following applies: shRNA.
The sequence TTCTCTGATGTACAGTACGGGA registered a sensor-assay potency score (higher = more potent) of -1.32.

In the case of TTTGCCAGTGTGACATCTCTGA, the sensor-assay potency score (higher = more potent) was -0.159.

TTAAGGATAACTTTCTTCTGAA showed a sensor-assay potency score (higher = more potent) of -0.561.

For the sequence TTGATGTTGAGTAAGATTGGAA, the sensor-assay potency score (higher = more potent) was -0.353.

TAAACATCTCATGACTTCCCAT had a sensor-assay potency score (higher = more potent) of -0.174.

The sequence TTTCTTGTGTTTTATTACCATA came in with a sensor-assay potency score (higher = more potent) of -1.3.

Consider TGTGACATCTCTGATGTCGAGC, for which the sensor-assay potency score (higher = more potent) is -0.679.

Consider TACTCTTTGATGCTGAGTGAGT, for which the sensor-assay potency score (higher = more potent) was -0.705.

TTCTCCAACATCATACTCCTGT had a sensor-assay potency score (higher = more potent) of 0.565.

Take TAACTTTCTTCTGAACGCCTTC: the sensor-assay potency score (higher = more potent) is -0.31.

For the next assay, the target named is ZNF480. Described as above. The following applies: shRNA.
Regarding TTCTCTAAGGTGTACTTTCTGT, the sensor-assay potency score (higher = more potent) was -0.808.

As to TTTCAACTTGATTACATCCATT, the sensor-assay potency score (higher = more potent) was -1.17.

Turning to TAATTGGTTTGTCTTCTGCATT, the sensor-assay potency score (higher = more potent) is -1.51.

Regarding TTCATCTGGAAATAGCTCCAGT, the sensor-assay potency score (higher = more potent) came out at 0.626.

With TTAGTGATAACTTGTGTCTGAA, the sensor-assay potency score (higher = more potent) is -0.0434.

Sequence TAACTTGTGTCTGAATGCCTTG gave a sensor-assay potency score (higher = more potent) of -0.708.

Turning to TTTCTGATGTCGTACAAGGAGC, the sensor-assay potency score (higher = more potent) is -1.17.

TGAATTGTAACTAAAAACCTTG yielded a sensor-assay potency score (higher = more potent) of -0.76.

For TTGATGTTTAGTAAGGCTGGAA, the sensor-assay potency score (higher = more potent) was -0.447.

For TTGAATTGTAACTAAAAACCTT, the sensor-assay potency score (higher = more potent) is -0.157.
